Screening data: PubChem BioAssay, National Center for Advancing Translational Sciences (NCATS)
Hits are enriched below; roughly 19% of the tested compounds scored in any of these assays.
DT40 TDP1 no CPT: qHTS for Inhibitors of human tyrosyl-DNA phosphodiesterase 1 (TDP1): qHTS in cells in absence of CPT; DT40 Tdp1-/- hTDP1 cells, no CPT, ATP luminescence, 48 h; Potency, µM (series often up to 46.2 µM), for inactives: at the highest dose activity change, negative = growth inhibition, usual class: inhibitors; 420,000 tested, 15% active; also: potency is read from the fitted curve at half-maximal effect; nearly all actives have a fitted effect of over 55% in size
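Stably hTDP1-transfected Tdp1-null chicken DT40 cells were treated with library compounds minus camptothecin and grown for at least 48 hr at 37 °C, after which cellular ATP was quantified by luminescence.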
ELG1 DNA repair: blocks ELG1-dependent DNA repair in HEK293T cells; HEK293T ELG1-luciferase reporter, luminescence, 16 h; DNA damage induced by 5-fluorouridine; Potency, µM (titrated, usually from 46.1 µM), without a hit: at the top dose activity change, negative = inhibition, hits mostly inhibitors; 330,000 tested, 2.3% active; also: potency is read from the fitted curve at half-maximal effect; nearly all actives have a fitted effect of over 55% in size
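DMSO vehicle served as the neutral condition. Each well held 2,000 cells given 5-fluorouridine plus compound; after 16 hr at 37 °C/5% CO2, ONE-Glo was added and luciferase measured 30 min later.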
DT40 TDP1 CPT: DT40-hTDP1 cell growth loss with CPT; chicken DT40 Tdp1-/-;hTDP1 cells + 20 nM CPT, ATP luminescence, 48 h; Potency, µM (highest dose often 46.2 µM), inactives show top-dose activity change, negative = growth inhibition, most hits filed as inhibitors; 420,000 tested, 12% active; also: potency is read from the fitted curve at half-maximal effect; nearly all actives have a fitted effect of over 55% in size
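Cell growth measured by CellTiter-Glo luminescence after a minimum 48 h, 37 C compound exposure with 20 nM CPT in Tdp1-knockout DT40 cells stably expressing hTDP1, seeded 400/well; qHTS titration format.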
IL-1B inflam inh: blocks inflammasome-driven IL-1 beta release; THP-1 LPS/ATP IL-1B secretion, AlphaLISA, 16 h; hits give low values; activity change, % at 57.5 µM; 360,000 tested, 4.7% active; AID 743279; in the data active = activity change below about -50%; inconclusive = mostly about -30% to -49%
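Secreted IL-1B measured by AlphaLISA bead assay after 16 h compound exposure of THP-1 cells; compounds (final up to 57.5 uM) added 1 h before LPS (250 ng/mL) and ATP (1.25 mM) stimulation; lower signal means less secretion.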
TDP1 block: TDP1 (human) enzyme inhibition; recombinant TDP1, AlphaScreen DNA substrate cleavage; AID 485290; Q9NUW8; 350,000 tested, 0.28% active; Potency, µM (highest dose often 130 µM), for inactives: top-dose activity change, negative = inhibition, most hits filed as inhibitors; also: potency is read from the fitted curve at half-maximal effect; nearly all actives have a fitted effect of over 40% in size
Target sequence (Q9NUW8 whole entry, looked up): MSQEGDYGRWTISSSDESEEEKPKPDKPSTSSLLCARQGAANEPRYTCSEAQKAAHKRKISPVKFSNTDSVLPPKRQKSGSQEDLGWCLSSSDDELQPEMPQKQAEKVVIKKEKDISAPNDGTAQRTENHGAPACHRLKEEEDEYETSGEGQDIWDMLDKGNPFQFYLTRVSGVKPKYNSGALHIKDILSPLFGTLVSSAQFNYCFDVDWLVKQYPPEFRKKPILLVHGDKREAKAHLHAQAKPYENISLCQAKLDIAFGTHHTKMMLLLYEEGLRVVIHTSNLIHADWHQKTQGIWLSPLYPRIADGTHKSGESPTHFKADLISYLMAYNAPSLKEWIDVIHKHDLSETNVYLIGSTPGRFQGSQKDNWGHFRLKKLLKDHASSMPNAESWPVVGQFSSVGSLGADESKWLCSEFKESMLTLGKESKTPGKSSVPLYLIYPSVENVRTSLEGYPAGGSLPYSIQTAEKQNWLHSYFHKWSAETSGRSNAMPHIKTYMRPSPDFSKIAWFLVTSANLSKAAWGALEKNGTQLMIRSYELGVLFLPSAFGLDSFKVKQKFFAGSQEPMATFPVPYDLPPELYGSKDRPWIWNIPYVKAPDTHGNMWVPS
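Recombinant human Tdp1 (E. coli-expressed, 1 nM final) preincubated with compounds 15 min at room temperature, then 5'-biotin/3'-phosphotyrosine-FITC DNA substrate (15 nM final) added for 5 min. AlphaScreen beads (10 ug/ml final) added 10 min; cleavage lowers signal.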
Giardia kill: Giardia lamblia killing; Giardia lamblia trophozoite viability; 340,000 tested, 0.15% active; AID 540267; activity change, % at 7.66 µM, hits read low; in the data active = activity change below about -80%; inconclusive = between about -30% and that limit;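 also: parasites exposed to compound for two days anaerobically before the ATP read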
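Trophozoites 100 cells/well + cpd; 48 hrs, 37 deg C, anaerobic. ATPLite 1-Step added, 15-30 min RT, luminescence read (ATP-based viability).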
An asterisk follows results filed as active; ? = inconclusive; / = no result given; [ ] = another dose, or the depositor's remark. Unless noted, calls follow the shape of the dose curve; as a rule, active = well fitted curve in the direction sought with a large enough effect; inconclusive = small, poorly fitted or top-dose-only effect, or another doubt; inactive = no such curve, though single readings can be large; an effect the other way counts as inactive or inconclusive. % is scaled to controls: 0 for no effect and ±100 for the full control effect.

SMILES	DT40 TDP1 no CPT	ELG1 DNA repair	DT40 TDP1 CPT	IL-1B inflam inh	TDP1 block	Giardia kill
CC(C)(C)OC(=O)CNC(=O)c1[nH]cnc1C(=O)NCCCCCN	3.4%	5.9%	-19.0%	17.4	-8.4%	-1.1
OC(c1ccccc1)(c1nc(-c2cccc(C(F)(F)F)c2)cs1)C(F)(F)F (stereo not given)	?	/	?	-29.5	/	/
COc1ccc(-n2ccnc2SCC(=O)NCc2ccco2)c(OC)c1	-24.6%	-13.1%	-16.9%	18.0	4.6%	3.4
Nc1nccc(/C=C/c2c(F)cccc2Cl)n1	-5.0%	?	-2.7%	-85.1*	2.7%	5.0
COc1ccc(CNC(=O)CCc2c(C)nc3nc(CNC(=O)OC(C)(C)C)nn3c2C)cc1	-27.9%	/	-8.1%	/	0.0%	/
Cc1nc2ccc(S(=O)(=O)CCC(=O)Nc3ccc(Cl)cc3)cc2s1	-15.7%	/	-13.7%	/	7.7%	/
COc1cccc(C(NC(C)=O)c2ccc3cccnc3c2O)c1 (stereo not given)	0.92µM*	?	0.731µM*	203.1	/	-1.9
NCC1O[C@@H](O[C@@H]2C(O)[C@H](O[C@H]3OC(CO)C(O)C(N)C3O)[C@@H](N)C[C@H]2N)C(N)C(O)C1O (stereo not given in full)	/	/	/	/	-6.2%[56.1 µM]	/
CCn1c(=O)c2sccc2n2c(CCC(=O)N3CCN(c4ccc(C(C)=O)cc4)CC3)nnc12	-15.8%	/	2.6%	/	0.9%	/
CCCc1nc2c(=O)n(C)c(=O)nc-2n(C)n1	1.16µM*	4.61µM*	1.64µM*	-105.6*	6.3%	?
O=C1c2oc3ccccc3c(=O)c2C(c2ccc(Br)cc2)N1c1ccccn1 (stereo not given)	-1.9%	/	5.5%	/	2.3%	/
N#Cc1ccc(CN2CCN(C(=O)c3ccc(S(=O)(=O)NCc4ccco4)cc3)CC2)cc1	2.59µM*	?	10.3µM*	22.3	3.9%	16.9
Cc1ccc2nc(-c3ccc(F)cc3)c(Cc3cccc(Cl)c3)n2c1	25.9µM*	/	20.6µM*	-1.0	/	/
COc1ccc(OC)c(NC(=O)CSc2nc3ccccc3c3nc4ccccc4n23)c1	/	?	/	/	-0.6%	/
COc1ccc(CCNc2nc(SCc3cccc(Cl)c3)nc3ccccc23)cc1OC	8.2µM*	/	?	/	5.4%	/
COc1ccc(CCNC(=O)Cn2c(-c3cccs3)cc3cc(F)ccc32)cc1OC	9.2µM*	/	7.31µM*	/	1.3%	/
CCOC(=O)C1CCCN(C(=O)CN2C(=O)NC(C)(c3ccc4ccccc4c3)C2=O)C1 (stereo not given)	-15.1%	6.1%	-28.0%	-26.4	-7.8%[0.505 µM]	23.9
CC1(C(=O)NCC2CCCO2)Oc2cccnc2NC1=O (stereo not given)	4.8%	9.6%	11.5%	-9.2	-2.7%	0.8
CC(=O)Nc1ccc(/C=C/c2nc(-c3ccccc3O)n(-c3ccccc3)n2)cc1	?	/	?	/	5.3%	/
O=C(NCCc1nc2ccccc2n1CCCOc1ccccc1Cl)C1CCCCC1	7.08µM*	/	10µM*	/	-5.5%	-11.7
CCN(CC)c1ccc(C(=O)NNC(=O)Cn2c(=O)cnc3ccccc32)cc1	-3.3%	/	3.3%	-3.1	/	/
O=C(CC1CCCCC1)Nc1ccc(-c2ccc3nncn3n2)cc1	18.4µM*	-3.4%	?	-11.6	-2.5%	-13.1
Cc1ccc(-c2csc(NC(=O)CN3CC(C)OC(C)C3)n2)cc1 (stereo not given)	?	?	?	-17.3	2.6%	6.2
COc1ccc(OC)c(NC(=O)c2cccc(N3C(=O)C4C5CCC(C5)C4C3=O)c2)c1 (stereo not given)	16.4µM*	?	23.1µM*	0.0	0.7%	13.6
Cc1ccccc1NC(=O)c1cc(S(=O)(=O)c2ccccc2)ccc1Cl	?	-21.8%	?	-18.8	5.7%	-8.8
